High-throughput results from PubChem.
p53null 32C tox: kills p53 null cells at the permissive temperature; H1299-neo p53 null cells, ATP luminescence, 24 h, 32C; Potency, µM (series often up to 46.1 µM), usual class: cytotoxic; 0.62% of 55,000 active; AID 903; also: nearly all actives have a fitted effect of over 55% in size
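ATP-content luminescence in p53-null H1299-neo cells after 24 h compound exposure (up to 46 uM) at 32C permissive temperature; 0% and 100% killing set by DMSO and 100 uM tamoxifen; Hill-equation AC50.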
HTT promoter inh: inhibitors of huntingtin promoter activity; HEK293 HTT promoter firefly luciferase reporter, 24 h; Potency, µM (titrated, usually from 57.5 µM), hits mostly inhibitors; 0.93% of 48,000 active; AID 1508623; also: nearly all actives have a fitted effect of over 50% in size
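HEK293 luciferase promoter-reporter cells (2,500/well) plated 24 h, then compounds added at up to 57.5 uM final for 24 h at 37 °C. Firefly luminescence by Dual-Glo, normalized to vehicle (0%) and zero RLU (-100%).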
p53null 39C tox: p53 null cell cytotoxicity, nonpermissive temperature; H1299 p53-null (neo) cells, 39C, ATPlite viability, 24 h; 0.97% of 55,000 active; Potency, µM (series often up to 46.1 µM), usual class: cytotoxic; also: nearly all actives have a fitted effect of over 50% in size
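Concentration-response (up to 46 uM) was run for 24 h at the nonpermissive 39C on H1299-p53A138V or H1299-neo cells. ATP content was measured with ATPlite luminescence. AC50 values were Hill-modeled after normalizing between DMSO and 100 uM tamoxifen killing.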
HTT-AS promoter: HTT-AS promoter activation; HEK293 HTT-AS promoter firefly luciferase reporter, 24 h; response scale: percent change from vehicle, -100% = no light; Potency, µM (top dose mostly 57.5 µM), hits mostly activators; 0.24% of 48,000 active; also: nearly all actives have a fitted effect of over 55% in size
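HEK293 cells carrying firefly luciferase reporters were seeded at 2,500 per well in Opti-MEM and cultured for 24 h. They were then treated with compounds at up to 57.5 uM final for 24 h at 37 degrees C before Dual-Glo luminescence readout.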
Hits are given with their value; . = inactive; ? = inconclusive; / = no result shown; [ ] = dose if it differs, or a comment. Shown are actives, neighbours in structure and some others; about 1.9% of the full set was active somewhere. Calls follow the shape of the dose curve; as a rule, active = well fitted curve in the direction sought with a large enough effect; inconclusive = small, poorly fitted or top-dose-only effect, or another doubt; inactive = no such curve, though single readings can be large; an effect the other way counts as inactive or inconclusive.

SMILES	p53null 32C tox	HTT promoter inh	p53null 39C tox	HTT-AS promoter
COc1cc(CN(C(=O)c2ccc(OC(C)C)cc2)c2ccccn2)cc(OC)c1OC	.	16µM	.	.
CCOC(=O)c1ccc(N2C(=O)c3[nH]nc(-c4ccccc4)c3C2c2cccs2)cc1 (stereo unspecified)	.	16µM	.	.
O=C(Nc1ccc(Br)cc1)c1ccc(F)c(S(=O)(=O)NC2CCCCCC2)c1	.	?	.	.
COc1ccc(CNC(=O)c2cnn(-c3ccccc3)c2-n2cccc2)cc1OC	.	/	.	/
COC(=O)c1cc2sccc2n1CC(=O)Nc1cc(Cl)ccc1OC	.	28µM	.	.
CCOc1ccc(S(=O)(=O)N(C(C)=O)c2ccc3oc(C)c(C(=O)OC)c3c2)cc1	.	2.5µM	?	.
COc1cc2nc(Nc3ccc(C)c(C)c3)nc(N)c2cc1OC	?	.	32µM	.
CCOc1ccc(N/C=C/C(=O)c2ccccc2)c([N+](=O)[O-])c1	6.3µM	/	/	/
CCc1ccccc1NS(=O)(=O)c1ccc(-c2coc(C)n2)cc1	7.1µM	?	.	.
Cn1cc(-c2ccc3nnc(C(F)(F)c4ccc5ncccc5c4)n3n2)cn1	/	.	/	.
C[C@H]1[C@H](O)O[C@@H]2O[C@@]3(C)CC[C@@H]4[C@H](C)CC[C@@H]1[C@@]24OO3	/	?	/	.
CCCCc1ccc(Nc2cc(C)nc(-n3nc(C)cc3C)n2)cc1	.	?	13µM	.
O[C@@H](CNC[C@H](O)[C@H]1CCc2cc(F)ccc2O1)[C@@H]1CCc2cc(F)ccc2O1	/	.	/	.
Cc1cccc2c1-c1sc(C(=O)NCc3ccccc3Cl)cc1CO2	.	.	?	.
CCOc1ccc(NC(=O)C(=O)NCc2ccco2)cc1	.	.[11.5 µM]	.	.
CCCCOC(=O)c1ccc(NC(=O)c2cc(=O)c3ccccc3o2)cc1	.	.	.	.
O=C(O)c1ccc2nc(-c3cc4cc(F)ccc4oc3=O)[nH]c2c1	.	.	.	?
CCN(CC)S(=O)(=O)c1ccc(NC(=O)CCc2c(C)nc3cc(-c4ccc(Cl)cc4)nn3c2C)cc1	.	?	.	.
Cc1cc(N=Nc2ccc(S(=O)(=O)Nc3ccccn3)cc2)c(N)cc1O	/	.	/	/
CCCN(CCC)C(=O)CSc1c2c(nc3ccc(Cl)cc13)CCCC2	.	.	?	.
Cc1cccc(-c2noc(-c3ccc(N4CCN(C)CC4)c([N+](=O)[O-])c3)n2)c1	.	1.4µM	.	.
O=C(N/N=C\c1cc(Cl)ccc1O)c1ccc(S(=O)(=O)N2CCCCC2)cc1	7.1µM	/	/	/
COc1ccc(-c2nnc(SC(C)C(=O)O)o2)cc1 (stereo unspecified)	?	?	16µM	.
CNC(=O)c1ccccc1Sc1ccc2c(/C=C/c3ccccn3)n[nH]c2c1	/	?	/	.
Cc1ccccc1OCCn1c(CCNC(=O)C2CCCCC2)nc2ccccc21	.	?	.	.
SMILES	p53null 32C tox	HTT promoter inh	p53null 39C tox	HTT-AS promoter
CCN(CC)CC(=O)Nc1c(C)cccc1C(=O)OC	/	.	/	.
COc1cc2nc(Nc3cccc(C)c3)nc(N)c2cc1OC	?	.	?	.
Cc1ccc2nc(-c3ccccc3F)c(Nc3ccc(Cl)cc3)n2c1	.	.	20µM	.
CCCCOC(=O)c1cccc(NC(=O)c2cc3ccccc3o2)c1	10µM	10µM	13µM	.
CCc1nn(CC(=O)NCc2ccccc2Cl)c(=O)c2cccn12	.	.	16µM	.
Cc1nc(N)ncc1-c1nc(N2CCOCC2)c2sc(C(C)(C)O)cc2n1	/	?	/	.
CC(C)(OCc1nn(Cc2ccccc2)c2ccccc12)C(=O)O	/	.	/	.
CCOc1ccc(CNS(=O)(=O)c2ccc(-c3coc(C)n3)cc2)cc1OC	.	25µM	.	.
CCOc1ccccc1N=Nc1c(C)[nH]n(-c2nc(-c3ccccc3)cs2)c1=O	/	.	/	.
CCOCCOC(=O)/C=C/c1ccc(OC)cc1	/	.	/	.
COc1ccc(-c2cc3nccn3c(Nc3ncccc3C(N)=O)n2)cc1OC	/	.	/	.
Cc1cc(C)c(NS(=O)(=O)c2ccc(-c3coc(C)n3)cc2)c(C)c1	.	.	.	.
CCOc1ccc2nc(N3CCN(C(=O)CS(=O)(=O)c4ccc(F)cc4)CC3)sc2c1	10µM	?	?	.
CC(C)(C)C(=O)Oc1ccc2c(c1)nc(NC(=O)c1cccc([N+](=O)[O-])c1)n2CCCO	/	.	/	.
CSc1ccc(CCNC(=O)CCc2c(C)nc3cc(-c4ccccc4)nn3c2C)cc1	.	2µM	.	.
CCOc1ccc(CCNC(=O)CCc2c(C)nc3cc(-c4ccccc4OC)nn3c2C)cc1	.	13µM	.	.
CC(=O)ON=C1C(c2c(O)[nH]c3cc(Br)ccc23)=Nc2ccccc21	/	.	/	?
C[C@H](NC(=O)C(C#N)=Cc1cccc(Br)n1)c1ccccc1	/	?	/	.
CCCC(=O)N(c1ccc2oc(C)c(C(C)=O)c2c1)S(=O)(=O)c1ccc(CC)cc1	.	5µM	.	.
C[C@@H]1CC=CC=CC=CC=C[C@@H](O[C@@H]2O[C@H](C)[C@@H](O)[C@H](N)[C@H]2O)C[C@@H]2O[C@](O)(C[C@@H](O)C[C@@H]3O[C@@H]3C=CC(=O)O1)C[C@H](O)[C@@H]2C(=O)O	/	?	/	.
COc1ccc2oc(=O)c(C(=O)Nc3cccc(C(=O)O)c3)cc2c1	10µM	4µM	7.9µM	?
Oc1cccc(C(Nc2ccccn2)c2ccc3cccnc3c2O)c1Cl (stereo unspecified)	?	/	4µM	/
CC(=O)Nc1cccc(-c2nc(-c3ccccc3)no2)c1	?	.	.	1.1µM
COc1cc(OC)c(N(C)C(=O)CSc2c3c(nc4ccc(Cl)cc24)CCCC3)cc1Cl	.	?	20µM	.
CCOc1ccc2nc(N3CCN(C(=O)c4ccc(S(=O)(=O)CC)cc4)CC3)sc2c1	.	?	.	.
SMILES	p53null 32C tox	HTT promoter inh	p53null 39C tox	HTT-AS promoter
COc1ccc(NC(=O)c2cccc(NC(=O)C(C)C)c2)c([N+](=O)[O-])c1	.	/	/	/
CN(C)CC(=O)N1CCC(c2ccc(NC(=O)c3ncc(C#N)[nH]3)c(C3=CCCCC3)c2)CC1	/	.	/	.
Cc1ccc(NC(=O)C(=O)NCc2ccco2)cc1	.	.	.	5µM
O=C(Nc1ccc2nc(SCC(=O)N3CCOCC3)sc2c1)c1cccc(Cl)c1	32µM	?	?	.
CC(=O)O[C@@]12CO[C@H]1C[C@H](O)[C@@]1(C)C(=O)[C@H](O)C3=C(C)[C@@H](OC(=O)C(O)[C@@H](NC(=O)OC(C)(C)C)c4ccccc4)C[C@@](O)([C@@H](OC(=O)c4ccccc4)[C@@H]21)C3(C)C (stereo partly specified)	/	.	/	.
Cc1nc2nc(-c3ccc(Cl)cc3Cl)nn2c(C)c1CCC(=O)Nc1ccc(F)cc1	.	7.9µM	.	.
CC(=O)c1ccc(NC(=O)CCc2c(C)nc3cc(-c4ccc(Cl)cc4)nn3c2C)cc1	.	0.28µM	.	.
CN[C@@H](C)C(=O)N[C@H]1CCCC[C@H]2CC[C@@H](C(=O)N[C@@H](c3ccccc3)c3cn(CCCCc4ccc(CCCCn5cc([C@@H](NC(=O)[C@@H]6CC[C@@H]7CCCC[C@H](NC(=O)[C@H](C)NC)C(=O)N76)c6ccccc6)nn5)cc4)nn3)N2C1=O	/	.	/	.
C[C@@H]1CN(Cc2ccc(F)cc2)[C@@H](C)CN1C(=O)c1cc2c(C(=O)C(=O)N(C)C)cn(C)c2cc1Cl	/	?	/	.
